Source: PubChem
CtBP-E1A inh: blocks the CtBP interaction with E1A. activity change, % (concentration not given with the values). AID 651724. AlphaScreen GST-E1A/His-CtBP binding, 1536-well; stronger effect = lower value. 340,000 compounds, 0.49% hits
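Steps: dispense buffer (Tris pH 8.0, NaCl 300 mM, TCEP 1 mM, BSA, Tween 20); add 5X protein mix (GST-E1A, His-CtBP, 125 nM each); pin 23 nL compound; 2 h at 37 °C, dark; add 5X beads (50 ug/mL); 1 h; read.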
PKM2 activator: increases activity of human pyruvate kinase M2; 260,000 compounds, 0.34% hits; AID 1631; Potency, µM (top dose mostly 57.5 µM), without a hit: top-dose activation, usual class: activators; purified PKM2, Kinase-Glo ATP luminescence, activation; response scale: 0% is enzyme alone, no compound; active = well fitted activation curve with a large enough effect; inconclusive = small, poorly fitted or top-dose-only effect; inactive = no such curve, though single readings can be large or run the other way; note: potency is the fitted concentration of half-maximal effect; nearly all actives have a fitted effect of over 55% in size
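Kinase-Glo luminescence reports ATP generated from ADP (0.1 mM) and PEP (0.5 mM) by purified hPK-M2 after 1 h at room temperature, pH 7.2 imidazole buffer; intermediate enzyme activity allows detecting inhibitors and activators.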
MBNL1-CUG inh: inhibitors of human MBNL1 binding to CUG repeat RNA. TR-FRET MBNL1-His/biotin-(CUG)12 binding, 665/545 ratio. Q9NR56. Potency, µM (top dose mostly 57.5 µM), without a hit: top-dose activity change, negative = inhibition, hits mostly inhibitors. 280,000 compounds, 0.036% hits; active = well fitted inhibition curve with a large enough effect in the signal ratio, with a control signal flat, not every such curve was filed as active; inconclusive = small, poorly fitted or top-dose-only effect, or effect the other way, or a change in a side signal; inactive = no such curve, though single readings can be large or run the other way; the % refers to the signal ratio; note: potency is the fitted concentration of half-maximal effect
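Inhibition of protein-RNA binding appears as loss of TR-FRET between terbium anti-His antibody on MBNL1-His and streptavidin-XL665 on biotin-(CUG)12. Activity is normalized to buffer-only and uninhibited-complex controls.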
Six1-Eya2 inh: Six1/Eya2 interaction inhibition; AlphaScreen GST-Six1/His-Eya2 binding, biochemical; stronger effect = lower value; activity change, % (concentration not given with the values); 360,000 compounds, 0.56% hits; AID 651725
Target sequence (O00167 whole entry, looked up): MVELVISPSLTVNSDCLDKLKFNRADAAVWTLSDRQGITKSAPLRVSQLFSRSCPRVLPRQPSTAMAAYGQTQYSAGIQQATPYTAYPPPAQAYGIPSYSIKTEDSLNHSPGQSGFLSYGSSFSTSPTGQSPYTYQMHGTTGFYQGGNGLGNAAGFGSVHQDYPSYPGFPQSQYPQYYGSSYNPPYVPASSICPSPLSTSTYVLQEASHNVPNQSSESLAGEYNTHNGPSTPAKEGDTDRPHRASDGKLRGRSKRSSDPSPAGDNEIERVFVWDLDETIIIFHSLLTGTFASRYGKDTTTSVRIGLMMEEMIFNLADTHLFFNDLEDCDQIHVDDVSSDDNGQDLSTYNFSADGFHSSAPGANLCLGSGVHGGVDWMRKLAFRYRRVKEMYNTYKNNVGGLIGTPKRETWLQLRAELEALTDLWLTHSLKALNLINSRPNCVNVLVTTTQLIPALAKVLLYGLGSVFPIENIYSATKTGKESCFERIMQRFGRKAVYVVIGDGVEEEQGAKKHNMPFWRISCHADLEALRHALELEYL
Target sequence (Q15475 whole entry, looked up): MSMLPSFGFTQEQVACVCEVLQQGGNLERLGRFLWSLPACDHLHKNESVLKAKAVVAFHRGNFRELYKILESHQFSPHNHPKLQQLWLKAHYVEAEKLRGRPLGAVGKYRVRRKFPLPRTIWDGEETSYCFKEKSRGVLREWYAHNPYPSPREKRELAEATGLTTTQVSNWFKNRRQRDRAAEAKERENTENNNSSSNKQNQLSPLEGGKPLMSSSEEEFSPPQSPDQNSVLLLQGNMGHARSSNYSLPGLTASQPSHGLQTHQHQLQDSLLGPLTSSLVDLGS
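Six1/Eya2 binding was read as AlphaScreen signal after compounds were pinned into GST-Six1 plus His-tagged Eya2 (5X stock 250/500 nM) in pH 8.0 Tris/NaCl/TCEP buffer, beads added, then incubated 1 h, 37 C, dark.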
* hit, by the source's call; ? = inconclusive; · = no result shown; ! = a repeat was not active; [ ] = dose if it differs, or a comment. Rows were chosen to be rich in hits. Some 0.93% of all compounds tested hit in one or more screens of this group. Cut-off read from the data, not from the text of the source, unless noted: active = activity change below about -65%; inconclusive = mostly about -30% to -63%; inactive = weaker than that. % is set by controls: 0 for no effect and ±100 for the full control effect.

SMILES	CtBP-E1A inh	PKM2 activator	MBNL1-CUG inh	Six1-Eya2 inh
COc1cccc(NC(=O)CCC(=O)Nc2cc(OC)c(NC(=O)c3cccs3)cc2OC)c1	-82*	7%	-3%	-69*
COc1ccc(-c2nnc3sc(-c4ccco4)nn23)cc1OC	-3	5%	21%	-4
COc1ccc(S(=O)(=O)N2CCN(C(=O)NCc3ccc(C)cc3)CC2)cc1	2	7.1µM*	-5%	-8
Cc1cc(N/N=C/c2ccc(O)cc2O)nc(-n2nc(C)cc2C)n1	-80*	4%	-3%	-70*
O=C(N/N=C/c1ccccc1O)c1cc[n+]([O-])cc1	-94*	-1%	?	-78*
O=c1c2sccc2nc(SCc2cc(=O)n3cc(Br)ccc3n2)n1Cc1ccccn1	-3	7.9µM*	208%	-7
COc1ccc(N2CSC(=S)N(c3ccc(OC)cc3)C2)cc1	-5	·	·	-4
O=C(NCCCn1ccnc1)C(=O)NCC1OCCN1S(=O)(=O)c1ccc2c(c1)OCCO2 (configuration not stated)	-12	-7%	-12%	-24
O=C(Cc1cccs1)N1CCN(S(=O)(=O)c2ccc(Br)cc2)CC1	5	3.2µM*	11%	6
COc1ccc(F)cc1C(=O)C1CCCN(Cc2cccn2-c2cccnc2)C1 (configuration not stated)	·	35µM*	-10%	2
COC(=O)C1=CN(c2cccc(OCc3ccccc3)c2)C(N)=C(C#N)C1c1cccc(OC)c1OC (configuration not stated)	3	·	·	-9
Nc1ccc(S(=O)(=O)c2cccc(N)c2)cc1	0	26%	?	-2
Cc1cn(C2OC(COC(=O)c3ccccc3)C(OC(=O)c3ccccc3)C2OC(=O)c2ccccc2)c(=O)[nH]c1=O (configuration not stated)	-6	-8%	7%	-9
COc1cc2c(cc1OC)-c1cc(NC3CCCC3)nc(=O)n1CC2	?	-9%	1%	?
CC(/C=C/c1ccccc1)=N/NC(=O)c1cnccn1	-5	-1%	12%	-86*
CCOc1cc2c(C#N)c(N3CCCC3)nc(N)c2c(N)n1	·	·	·	-10
CCN(C(=O)COC(=O)/C=C/c1c(C)nn(-c2ccccc2)c1C)C1CCS(=O)(=O)C1 (configuration not stated)	-71*	8%	-8%	-7
Cc1nc(SCC(=O)c2ccccc2)c(C#N)c(-c2ccco2)c1C(=O)NCc1ccco1	-16	25µM*	7%	-18
O=C(OCc1ccccc1)N1CCC2CC1c1ccc(N3CCNCC3)cc12 (configuration not stated)	-20	·	·	-14
O=C(N/N=C/c1ccc(O)c2ncccc12)c1cccc(Br)c1	-92*	1%	9%	-82*
CCc1ccc(S(=O)(=O)/N=C2\C=C(Nc3cccc(C(=O)O)c3)C(=O)c3ccccc32)cc1	-75*	·	?	?
CS(=O)(=O)n1nc(-c2ccc(Cl)cc2)nc1N	3	-2%	-6%	5
Cn1c2ccccc2c2cnn(CC(=O)Nc3cccc(F)c3)c(=O)c21	-1	3%	-2%	2
CCOC(=O)C(=O)N(C)c1c(CC)nc2c(OCCC3CCCCC3)cccn12	0	·	·	7
O=[N+]([O-])c1ccc(O)c(/C=N/n2cnc3ccccc32)c1	3	-1%	?	0
SMILES	CtBP-E1A inh	PKM2 activator	MBNL1-CUG inh	Six1-Eya2 inh
Cc1cc(=O)[nH]c(SCc2cn3ccccc3n2)n1	-16	14µM*	-12%	20
COc1ccc(-c2nc3c4ccccc4ccn3c2Cc2cccc(F)c2)cc1OC	-12	·	·	-10
CCOC(=O)N(C)c1c(CC)nc2c(OCc3ccccc3C)cccn12	0	·	·	7
CC(=O)c1cccc(NC(=O)CSc2ccc(-c3cccnc3)nn2)c1	-1	·	·	-3
COc1cccc(/C=N/NC(=O)c2ccc(-c3ccccc3)cc2)c1O	-4	-2%	5%	7
Cc1cc(=S)nc(-c2ccccn2)[nH]1	-69*	1%	-1%	-85*
O=C(N/N=C/c1ccc(OC(=O)c2ccccc2Cl)cc1)c1cc(O)cc(O)c1	-74*	15%	-4%	-68*
COC(=O)[C@]12CCCCC=C1N(CCC1=CCCCC1)C(=O)[C@H](CC(=O)N1CCN(C(=O)c3ccco3)CC1)C2	0	·	·	-2
CC1(C)CC2(C)OC2C2(C1)N=NC(=Nc1ccccc1)O2 (configuration not stated)	0	·	·	6
Cc1ccc(NC(=O)CN2C(=O)N/C(=C/c3cccn3-c3ccc(C(=O)O)cc3)C2=O)cc1	12	30%	?	-74*
COc1ccc(OC)c(NC(=O)Nc2nc(C(N)c3ccccc3Cl)cs2)c1 (configuration not stated)	-13	·	·	-25
Cc1ccc(S(=O)(=O)CCc2nnc(NC(=O)c3ccccn3)s2)cc1	-92*	3%	11%	-90*
CN(C)c1ccc(N=Nc2ccccc2C(=O)OCC(=O)N2CCCCCC2)cc1	-66*	-2%	?	-74*
CCN(CC)CCn1c(O)c(N=O)c2ccccc21	2	6%	?	3
c1ccc(Cn2ncc3c(NCc4ccco4)ncnc32)cc1	8	14µM*	-10%	-3
Cn1c(=O)oc2cc(S(=O)(=O)Nc3cccc(F)c3)ccc21	-9	13µM*	-11%	-1
COCCNS(=O)(=O)c1ccc2c(c1)Cc1cc(S(=O)(=O)NCCOC)ccc1-2	10	26%	1%	10
Cc1ccc(S(=O)(=O)NCc2ccccc2Br)cc1	-6	·	·	6
O=C(CSc1ccccc1)N1CCN(S(=O)(=O)c2ccccc2)CC1	5	2.8µM*	0%	-15
Oc1ccc(/C=N/NC(=S)Nc2cccnc2)c(O)c1O	-93*	12%	3%	-89*
COc1ccc(COC(=O)N/C=C/c2ccco2)cc1	2	27%	1%	-4
O=C(CSc1nnc(-c2ccncc2)o1)Nc1ccccc1Cl	3	-2%	1%	2
Cc1ccc2[nH]c(=O)c(C3C(C#N)=C(N)Oc4c3ccc3cccnc43)cc2c1 (configuration not stated)	-92*	-2%	?	?
Fc1cccc(/C=N/Nc2nncc3ccccc23)c1	·	·	9%	-18
Cc1ccc(/C=c2\sc3n(c2=O)CN(c2ccc(Br)cc2)CN=3)o1	-4	?	?	-16
SMILES	CtBP-E1A inh	PKM2 activator	MBNL1-CUG inh	Six1-Eya2 inh
CC(C)Nc1nnc(SCC(=O)Nc2ccc3c(c2)C(=O)c2ccccc2C3=O)s1	4	?	·	-74*
CCc1ccc(S(=O)(=O)/N=C2\C=CC(=O)c3ccccc32)cc1	·	26%	12%	·
CN(Cc1ccc(Cl)c(Cl)c1)C(c1cc2ccccc2o1)c1nnnn1C(C)(C)C (configuration not stated)	-2	·	·	-7
O=C(/C=C/c1ccccc1)Oc1cccc(C(=S)N2CCOCC2)c1	-5	0%	-2%	-69*
Cn1c(N)c(S(=O)(=O)c2ccc(Br)cc2)c2nc3ccccc3nc21	-29	25µM*	9%	-25
CC1CCCN(S(=O)(=O)c2ccc3c(c2)OCCO3)C1 (configuration not stated)	5	·	·	7
